Measured values: the supplement of paper PMC10849652
Of roughly 8,800 targets only a part is listed; those with a hit were picked by preference. About 0.5% of all pairs of compound and target were hits. A number with no mark means an inactive call.

Experiments:
Assay in all cases: log2 fold change, soluble protein after heating vs DMSO (PISA); higher = thermal stabilisation; K562 lysate, 10 uM; active = over 0.2 and 3.5 SD of the protein, either way, in both replicates (recomputed)
erlotinib = compound: C#Cc1cccc(Nc2ncnc3cc(OCCOC)c(OCCOC)cc23)c1 [erlotinib]
How it was run: (§1)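 Dounce homogenisation of K562 pellets in PBS pH 7.4 with 1 mM MgCl2 produced a crude extract, used at 1 mg/mL protein. Exposure to 10 μM compound lasted 30 min, and aliquots were then heated for 3 min across 48°C-58°C, pooled and brought to 0.5% NP-40 at 4°C. The supernatant after 21,000xg for 90 min was quantified by TMTpro 16plex LC-MS/MS with channel sums equalised. Duplicate values are given as log-two fold change in thermal stability relative to solvent controls.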

[1] = compound: C/C(=N\NC(=O)C1=CC(=CC=C1)S(=O)(=O)N2CCOCC2)/C3=C(C=CC(=C3)Cl)O
How it was run: as §1

[2] = compound: C1=CC(=CC=C1C2=NC3=C(N2)C=C(C=C3)C(=O)N)OC4=CC=C(C=C4)Cl
How it was run: as §1

[3] = compound: C1=CC2=C(C=CC(=C2)/C=C\3/C(=O)NC(=NCC4=CC=CS4)S3)N=C1
How it was run: as §1

[4] = compound: C1=CC2=NC=CN=C2C=C1/C=C/3\C(=O)NC(=O)S3
How it was run: as §1

[5] = compound: C1=CC=C(C=C1)C2=NC(=C(N2)C3=CC=NC=C3)C4=CC(=C(C=C4)Cl)O
How it was run: as §1

[6] = compound: C1=CC=C2C(=C1)C3=NNC4=CC=CC(=C43)C2=O
How it was run: as §1

[7] = compound: C1CCN(C1)C(=O)NC2=CC=CC(=C2)NC3=NC=C(C(=N3)NCCC4=CN=CN4)Br
How it was run: as §1

[8] = compound: C1CN(CCC1(CC2=CC=C(C=C2)Cl)N)C3=NC=NC4=C3C=CN4
How it was run: as §1

IRAK-1-4 Inhibitor I = compound: C1COCCN1CCN2C3=CC=CC=C3N=C2NC(=O)C4=CC(=CC=C4)[N+](=O)[O-] [IRAK-1-4 Inhibitor I]
How it was run: as §1

ibrutinib = compound: C=CC(=O)N1CCC[C@@H](n2nc(-c3ccc(Oc4ccccc4)cc3)c3c(N)ncnc32)C1 [ibrutinib]
How it was run: as §1

[9] = compound: CC(=O)c1cnc2ccc(-c3cc(Cl)c(O)c(Cl)c3)nc2c1N[C@H]1CC[C@H](CN(C)C)CC1
How it was run: as §1

ralimetinib = compound: CC(C)(C)Cn1c(N)nc2ccc(-c3[nH]c(C(C)(C)C)nc3-c3ccc(F)cc3)nc21 [ralimetinib]
How it was run: as §1

[10] = compound: CC(C)(O)CC(=O)NCCn1ccc2ncnc(Nc3ccc(Oc4cccc(C(F)(F)F)c4)c(Cl)c3)c21
How it was run: as §1

[11] = compound: CC(C)C1=C2N=C(C=C(N2N=C1)NCC3=CC=CC=C3)NCCCCCCN
How it was run: as §1

[12] = compound: CC1=C(C(CC(=O)N1)C2=CC=C(C=C2)C(F)(F)F)C(=O)NC3=C(C=C4C(=C3)C=NN4)F
How it was run: as §1

[13] = compound: CC1=C(C2=C(C=C1)C(=O)C3=CC=CC=C3N2CCCN)C
How it was run: as §1

[14] = compound: CC1=C(C=C(C=C1)NC(=O)C2=CC(=CC=C2)C(C)(C)C#N)NC3=CC4=C(C=C3)N=CN(C4=O)C
How it was run: as §1

[15] = compound: CC1=C(C=C(C=C1)NC(=O)C2=CC(=CC=C2)N(C)C)NC(=O)C3=CC=C(C=C3)O
How it was run: as §1

[16] = compound: CC1=CC=C(C=C1)SC2=C3C=C(SC3=CN=C2)C(=O)N
How it was run: as §1

UniProt P28288, sequence (P28288 whole entry, looked up): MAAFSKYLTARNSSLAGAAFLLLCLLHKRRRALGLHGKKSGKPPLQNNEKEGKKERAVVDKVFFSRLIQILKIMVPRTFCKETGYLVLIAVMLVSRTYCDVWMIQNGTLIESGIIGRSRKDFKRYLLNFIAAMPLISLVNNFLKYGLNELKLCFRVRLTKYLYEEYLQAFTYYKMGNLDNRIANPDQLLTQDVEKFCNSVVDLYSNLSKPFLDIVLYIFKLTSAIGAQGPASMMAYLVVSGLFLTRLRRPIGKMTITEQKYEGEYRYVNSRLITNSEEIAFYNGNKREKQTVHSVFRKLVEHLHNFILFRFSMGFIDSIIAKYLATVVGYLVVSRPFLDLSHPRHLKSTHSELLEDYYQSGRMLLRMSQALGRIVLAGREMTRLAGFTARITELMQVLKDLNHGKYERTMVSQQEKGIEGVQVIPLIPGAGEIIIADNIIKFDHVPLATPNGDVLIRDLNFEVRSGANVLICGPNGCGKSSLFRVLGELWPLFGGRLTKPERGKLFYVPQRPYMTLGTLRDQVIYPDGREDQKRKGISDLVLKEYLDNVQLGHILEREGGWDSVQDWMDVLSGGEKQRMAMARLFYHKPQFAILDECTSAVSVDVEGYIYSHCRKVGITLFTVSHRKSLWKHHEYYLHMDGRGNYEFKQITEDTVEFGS
UniProt P05091, sequence (P05091 whole entry, looked up): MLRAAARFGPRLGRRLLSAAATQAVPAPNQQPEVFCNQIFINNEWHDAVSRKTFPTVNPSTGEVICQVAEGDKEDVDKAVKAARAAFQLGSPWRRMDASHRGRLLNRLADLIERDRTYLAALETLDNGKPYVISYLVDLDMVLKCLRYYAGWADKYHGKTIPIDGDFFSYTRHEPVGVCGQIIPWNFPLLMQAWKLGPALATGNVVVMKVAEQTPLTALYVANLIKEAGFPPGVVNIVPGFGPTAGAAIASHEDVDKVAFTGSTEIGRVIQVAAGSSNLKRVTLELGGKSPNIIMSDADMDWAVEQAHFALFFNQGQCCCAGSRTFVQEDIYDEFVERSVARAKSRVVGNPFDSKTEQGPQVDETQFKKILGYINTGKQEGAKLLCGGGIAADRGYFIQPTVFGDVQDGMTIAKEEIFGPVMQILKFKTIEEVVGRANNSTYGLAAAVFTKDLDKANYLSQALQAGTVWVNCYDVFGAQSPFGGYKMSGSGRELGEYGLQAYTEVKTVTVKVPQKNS
UniProt O14727, sequence (O14727 whole entry, looked up): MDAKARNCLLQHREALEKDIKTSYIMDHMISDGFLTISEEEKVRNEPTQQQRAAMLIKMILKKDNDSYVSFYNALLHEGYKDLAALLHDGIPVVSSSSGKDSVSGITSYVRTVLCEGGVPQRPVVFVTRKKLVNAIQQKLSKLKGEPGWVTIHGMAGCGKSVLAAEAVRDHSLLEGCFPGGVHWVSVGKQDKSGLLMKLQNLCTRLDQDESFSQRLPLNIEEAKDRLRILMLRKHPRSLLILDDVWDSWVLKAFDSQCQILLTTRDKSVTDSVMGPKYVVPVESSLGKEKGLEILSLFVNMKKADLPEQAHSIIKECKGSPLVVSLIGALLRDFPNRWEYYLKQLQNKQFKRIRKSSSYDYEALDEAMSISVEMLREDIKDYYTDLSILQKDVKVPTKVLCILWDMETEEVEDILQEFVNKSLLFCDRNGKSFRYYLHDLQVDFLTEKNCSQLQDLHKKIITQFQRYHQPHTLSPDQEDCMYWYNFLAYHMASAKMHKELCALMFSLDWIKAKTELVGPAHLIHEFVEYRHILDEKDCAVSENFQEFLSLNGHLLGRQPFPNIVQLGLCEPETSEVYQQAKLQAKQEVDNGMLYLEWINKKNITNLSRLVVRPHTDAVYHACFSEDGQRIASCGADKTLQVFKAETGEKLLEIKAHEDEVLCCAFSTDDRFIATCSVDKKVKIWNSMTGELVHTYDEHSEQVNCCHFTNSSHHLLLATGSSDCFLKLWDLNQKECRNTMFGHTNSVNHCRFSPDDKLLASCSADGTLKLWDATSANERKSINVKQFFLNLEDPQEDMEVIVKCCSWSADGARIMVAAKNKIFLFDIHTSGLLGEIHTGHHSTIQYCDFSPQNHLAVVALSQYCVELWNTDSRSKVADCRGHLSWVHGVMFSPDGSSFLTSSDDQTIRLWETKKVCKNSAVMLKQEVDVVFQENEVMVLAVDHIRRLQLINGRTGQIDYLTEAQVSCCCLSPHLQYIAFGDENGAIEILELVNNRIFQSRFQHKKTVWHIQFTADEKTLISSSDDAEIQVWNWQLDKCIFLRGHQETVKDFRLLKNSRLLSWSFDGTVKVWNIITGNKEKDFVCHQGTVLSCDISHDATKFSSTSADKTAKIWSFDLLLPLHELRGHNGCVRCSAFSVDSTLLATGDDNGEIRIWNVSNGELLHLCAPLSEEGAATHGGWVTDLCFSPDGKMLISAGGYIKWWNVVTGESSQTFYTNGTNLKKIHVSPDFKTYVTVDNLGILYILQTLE
UniProt O43823, sequence (O43823 whole entry, looked up): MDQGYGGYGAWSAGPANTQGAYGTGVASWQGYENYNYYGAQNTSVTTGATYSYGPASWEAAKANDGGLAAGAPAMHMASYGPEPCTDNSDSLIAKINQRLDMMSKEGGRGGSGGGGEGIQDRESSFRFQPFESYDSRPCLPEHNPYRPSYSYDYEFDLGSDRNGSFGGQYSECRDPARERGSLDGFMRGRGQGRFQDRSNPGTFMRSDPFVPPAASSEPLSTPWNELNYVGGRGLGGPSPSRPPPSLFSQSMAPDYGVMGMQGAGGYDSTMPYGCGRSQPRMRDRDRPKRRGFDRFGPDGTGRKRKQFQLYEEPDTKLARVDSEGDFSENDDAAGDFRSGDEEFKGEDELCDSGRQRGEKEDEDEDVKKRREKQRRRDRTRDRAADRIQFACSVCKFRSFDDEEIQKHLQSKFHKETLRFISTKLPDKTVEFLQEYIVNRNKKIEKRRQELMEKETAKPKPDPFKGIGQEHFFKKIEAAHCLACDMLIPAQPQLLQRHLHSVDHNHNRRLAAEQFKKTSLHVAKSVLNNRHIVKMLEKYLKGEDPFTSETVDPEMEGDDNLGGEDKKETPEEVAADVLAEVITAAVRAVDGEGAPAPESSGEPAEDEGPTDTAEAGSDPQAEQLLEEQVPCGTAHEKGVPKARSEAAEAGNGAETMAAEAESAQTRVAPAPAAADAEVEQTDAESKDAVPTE
UniProt P08243, sequence (P08243 whole entry, looked up): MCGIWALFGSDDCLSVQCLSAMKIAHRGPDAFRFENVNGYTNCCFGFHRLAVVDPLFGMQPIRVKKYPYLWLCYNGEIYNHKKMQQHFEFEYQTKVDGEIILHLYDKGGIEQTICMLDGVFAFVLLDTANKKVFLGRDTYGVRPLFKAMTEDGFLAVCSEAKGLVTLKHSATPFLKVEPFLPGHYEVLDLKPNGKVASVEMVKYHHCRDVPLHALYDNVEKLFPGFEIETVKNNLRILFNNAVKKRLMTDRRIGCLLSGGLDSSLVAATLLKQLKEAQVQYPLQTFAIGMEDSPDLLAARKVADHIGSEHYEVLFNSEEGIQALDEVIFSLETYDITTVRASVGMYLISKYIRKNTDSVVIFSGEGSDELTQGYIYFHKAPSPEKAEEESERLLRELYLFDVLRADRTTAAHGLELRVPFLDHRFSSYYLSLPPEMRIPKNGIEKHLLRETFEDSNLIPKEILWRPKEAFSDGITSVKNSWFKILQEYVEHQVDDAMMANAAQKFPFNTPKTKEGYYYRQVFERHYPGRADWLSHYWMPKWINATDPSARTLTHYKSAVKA
UniProt P16219, sequence (P16219 whole entry, looked up): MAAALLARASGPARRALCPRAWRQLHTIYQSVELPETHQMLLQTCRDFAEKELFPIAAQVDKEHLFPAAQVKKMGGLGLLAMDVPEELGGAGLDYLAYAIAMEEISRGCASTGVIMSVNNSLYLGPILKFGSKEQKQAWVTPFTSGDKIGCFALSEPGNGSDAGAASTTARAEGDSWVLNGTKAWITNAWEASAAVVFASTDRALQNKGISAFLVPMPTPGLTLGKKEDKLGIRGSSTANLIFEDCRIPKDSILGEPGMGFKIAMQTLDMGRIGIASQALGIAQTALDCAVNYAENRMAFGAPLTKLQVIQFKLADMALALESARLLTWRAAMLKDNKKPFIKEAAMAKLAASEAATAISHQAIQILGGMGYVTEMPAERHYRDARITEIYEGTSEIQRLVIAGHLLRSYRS
UniProt P07355, sequence (P07355 whole entry, looked up): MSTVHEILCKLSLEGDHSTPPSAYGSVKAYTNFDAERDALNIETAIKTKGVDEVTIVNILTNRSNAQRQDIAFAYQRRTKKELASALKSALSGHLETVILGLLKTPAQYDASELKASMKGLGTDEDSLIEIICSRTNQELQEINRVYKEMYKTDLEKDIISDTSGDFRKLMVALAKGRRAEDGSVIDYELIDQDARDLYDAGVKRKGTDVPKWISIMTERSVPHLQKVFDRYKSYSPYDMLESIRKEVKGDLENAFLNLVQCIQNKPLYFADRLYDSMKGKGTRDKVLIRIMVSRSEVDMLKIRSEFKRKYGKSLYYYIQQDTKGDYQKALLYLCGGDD
UniProt Q8N2K0, sequence (Q8N2K0 whole entry, looked up): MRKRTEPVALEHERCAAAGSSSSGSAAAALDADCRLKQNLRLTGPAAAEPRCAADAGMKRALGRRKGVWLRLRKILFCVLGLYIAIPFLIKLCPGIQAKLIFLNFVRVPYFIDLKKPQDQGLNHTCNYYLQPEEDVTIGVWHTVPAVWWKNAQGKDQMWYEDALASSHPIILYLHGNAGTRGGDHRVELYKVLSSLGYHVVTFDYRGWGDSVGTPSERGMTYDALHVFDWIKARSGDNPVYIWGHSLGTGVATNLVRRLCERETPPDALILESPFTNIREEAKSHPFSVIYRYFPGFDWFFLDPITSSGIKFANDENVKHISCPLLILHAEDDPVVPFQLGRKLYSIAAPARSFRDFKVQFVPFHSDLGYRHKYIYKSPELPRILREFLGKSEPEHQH

Row | Target | log2 fold change (erlotinib) | log2 fold change [1] | log2 fold change [2] | log2 fold change [3] | log2 fold change [4] | log2 fold change [5] | log2 fold change [6] | log2 fold change [7] | log2 fold change [8] | log2 fold change (IRAK-1-4 Inhibitor I) | log2 fold change (ibrutinib) | log2 fold change [9] | log2 fold change (ralimetinib) | log2 fold change [10] | log2 fold change [11] | log2 fold change [12] | log2 fold change [13] | log2 fold change [14] | log2 fold change [15] | log2 fold change [16]
1 | ALDH2 (UniProt P05091) | -0.048 | 0.009 | -0.062 | 0.03 | 0.042 | -0.016 | 0.175 | 0.011 | 0.023 | 0.003 | -0.001 | 0.081 | 0.002 | -0.012 | 0.199 | -0.013 | 0.014 | -0.081 | 0 | 0.01
2 | AIMP2 (UniProt Q13155) | 0.021 | 0.062 | -0.01 | 0.006 | 0.002 | -0.016 | -0.001 | 0.014 | -0.036 | 0.008 | 0 | 0.013 | 0.044 | 0.015 | 0.044 | 0.002 | 0.018 | -0.005 | 0.019 | 0.028
3 | ARL15 (UniProt Q9NXU5) | -0.035 | 0.004 | -0.009 | 0.011 | 0.079 | -0.033 | 0.005 | 0.004 | -0.031 | 0.038 | -0.015 | 0.048 | -0.012 | -0.05 | 0.015 | 0.005 | 0.005 | 0.001 | 0.033 | -0.005
4 | AKAP11 (UniProt Q9UKA4) | 0.114 | 0.232 | 0.037 | 0.095 | 0.016 | 0.059 | -0.361 (active) | -0.064 | 0.017 | -0.071 | 0.032 | -0.111 | 0.058 | -0.068 | 0.054 | 0.065 | -0.015 | -0.002 | 0.003 | 0.085
5 | APAF1 (UniProt O14727) | 0.005 | 0.084 | -0.054 | 0.019 | -0.016 | -0.029 | -0.003 | 0.022 | 0.015 | -0.021 | 0.027 | 0.063 | 0.031 | -0.04 | 0.009 | 0.008 | -0.005 | 0.003 | 0.002 | 0.022
6 | AGO4 (UniProt Q9HCK5) | -0.038 | -0.008 | 0.031 | -0.02 | -0.031 | 0.009 | -0.015 | 0.009 | 0.016 | -0.009 | 0.034 | -0.035 | 0.022 | -0.011 | -0.049 | 0.025 | 0.05 | 0 | -0.013 | -0.024
7 | AKAP8 (UniProt O43823) | -0.015 | 0.002 | 0.038 | -0.005 | -0.04 | 0.045 | -0.047 | 0.044 | 0 | 0.089 | 0 | -0.019 | -0.039 | -0.084 | -0.009 | 0.076 | -0.056 | -0.158 | 0.016 | -0.03
8 | ASNS (UniProt P08243) | 0.024 | 0.067 | -0.019 | -0.007 | 0.017 | -0.023 | -0.018 | 0.016 | 0.038 | 0.011 | 0.012 | 0.015 | -0.014 | 0.012 | 0.052 | -0.017 | 0.04 | 0.016 | 0.014 | 0.047
9 | ABCD3 (UniProt P28288) | -0.1 | 0.556 (active) | 0.217 | -0.051 | -0.055 | -0.075 | -0.031 | -0.084 | 0.044 | -0.003 | -0.035 | -0.083 | -0.067 | 0.064 | 0.185 | 0.01 | -0.096 | -0.028 | -0.073 | -0.031
10 | ANKRD52 (UniProt Q8NB46) | 0.056 | -0.288 | 0.026 | -0.011 | 0.021 | 0.013 | -0.092 | 0.008 | 0.072 | 0.051 | 0.01 | -0.089 | -0.002 | -0.025 | 0.022 | 0.007 | -0.058 | 0.011 | 0.047 | -0.363 (active)
11 | ANXA2 isoform 2 (UniProt P07355) | -0.009 | 0.041 | 0.023 | -0.003 | 0.003 | 0.004 | 0.025 | -0.006 | -0.001 | -0.01 | -0.013 | 0.012 | -0.009 | 0.033 | -0.01 | 0.006 | 0.048 | -0.024 | -0.01 | 0.013
12 | ARAP1 (UniProt Q96P48) | 0.003 | -0.164 | -0.041 | 0.024 | 0.022 | 0.022 | 0.013 | -0.01 | -0.007 | 0.008 | -0.01 | 0.002 | 0.016 | 0.028 | 0.003 | 0.02 | -0.01 | 0.005 | 0.057 | 0.006
13 | ABHD12 isoform 2 (UniProt Q8N2K0) | -0.027 | -0.031 | -0.062 | 0.074 | 0.037 | -0.064 | 0 | -0.03 | 0.048 | 0.014 | -0.039 | -0.03 | 0.043 | -0.014 | 0.05 | 0.052 | 0.021 | 0.022 | -0.05 | 0.033
14 | ACOX1 isoform 2 (UniProt Q15067) | -0.01 | -0.023 | 0.007 | 0.007 | 0.01 | 0.011 | -0.017 | -0.007 | 0.024 | 0.081 | 0.036 | 0.052 | 0.098 | -0.044 | -0.013 | -0.016 | -0.043 | 0.001 | -0.026 | -0.024
15 | AMPD3 isoform 4 (UniProt Q01432) | 0 | 0.048 | 0.031 | 0.007 | -0.072 | -0.004 | 0.027 | -0.002 | -0.002 | 0.015 | 0.05 | 0.001 | 0.037 | -0.041 | -0.019 | -0.029 | 0.011 | 0.006 | -0.004 | -0.005
16 | ACADS (UniProt P16219) | -0.013 | 0.021 | -0.013 | 0.062 | -0.012 | 0.001 | -0.046 | 0.01 | 0.027 | 0.017 | -0.006 | 0.031 | 0.004 | -0.026 | -0.002 | -0.041 | -0.022 | 0.004 | -0.027 | 0.018
